Measurements: PubChem BioAssay AID504582 (Broad Institute, 2011)
Among all 340,000 compounds or so, about 2,300 (0.68%) were called active. Only a selection was taken, and actives are over-represented in it overall. Unmarked numbers belong to inactive results. Cut-off read from the data, not from the text of the source: active = growth rescue above about 28% (passing the limit was not always enough); inconclusive = no clear call, values can overlap the other calls.

assay: rescue of yeast from PfHsp40 toxicity, primary screen, S. cerevisiae, ATP luminescence (AID 504582);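 note: yeast W303a lacking pdr1 and pdr3 grown in galactose medium; growth measured after three days at 30 °C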; conditions: S. cerevisiae expressing PfHsp40, growth rescue, at 12.5 µM, stronger effect = higher value

| SMILES | growth rescue |
| --- | --- |
| COc1cc(NC(=O)CSc2ccc(-c3cccnc3)nn2)cc(OC)c1 | -0.74% |
| O=C1C2(Cl)C3(Cl)C4(Cl)C(Cl)(Cl)C5(Cl)C3(Cl)C1(Cl)C5(Cl)C24Cl (stereo not drawn) | 78.8% (active) |
| Cn1cc(Cl)c(C(=O)NNC(=S)Nc2cccc(Cl)c2)n1 | -0.14% |
| Cc1cc(Cl)nc(NC(=O)Nc2cccc(Cl)c2)n1 | -0.042% |
| O=S(=O)(NC1CC2CCC1C2)c1ccc(Cl)cc1 (stereo not drawn) | 74.5% (active) |
| COc1ccc(OCC(O)CN(C)C(=O)C(C)Oc2ccccc2)cc1 (stereo not drawn) | -0.614% |
| COc1ccc2[nH]c3c(c2c1)CCN[C@H]3C | -1.47% |
| CCN(C(=O)C1CCCN(c2nc(-c3ccc(OC)cc3)no2)C1)c1ccc(OC)cc1 (stereo not drawn) | 61.7% (active) |
| CC/C(=C\c1ccc(Cl)cc1)c1ccncc1 | 0.0255% |
| Oc1c(C(c2ccccn2)N2CCOCC2)ccc2cccnc12 (stereo not drawn) | 457% (active) |
| COC(=O)C1CCCCN1C(=O)c1ccc(OC2CCN(C(C)=O)CC2)c(OC)c1 (stereo not drawn) | 1.77% |
| CCOC(=O)c1cnc(Nc2nc3ccccc3o2)nc1CSC(=S)N1CCCCC1 | -0.518% |
| O=C1NC2(CCCCCC2)C(=O)N1CCS(=O)(=O)Oc1ccccc1 | 0.283% |
| CC(=O)c1ccc(OCC(O)CN2CCN(S(=O)(=O)c3cccc(Br)c3)CC2)cc1 (stereo not drawn) | 26.4% (active) |
| CCCCCC(=O)N1CCN(S(=O)(=O)c2ccc3c(c2)OCCCO3)CC1 | 1.79% |
| CC(C)(C)OC(=O)C[C@@H]1C/C=C\C[C@@H](CC(=O)N[C@H](CO)Cc2ccccc2)C(=O)NCCOC1=O | -0.196% |
| Cc1ccc2c(c1)C(c1ccccc1)N(C(=O)c1ccc(F)cc1)CC(=O)N2 (stereo not drawn) | 0.27% |
| CCOC(=O)c1ccc(N2C(=O)CC(N3CC(C)OC(C)C3)C2=O)cc1 (stereo not drawn) | -0.556% |
| Cc1ccc(S(=O)(=O)N2CCOCC2)cc1NC(=O)COC(=O)c1cnccn1 | 0.734% |
| CSc1ccc(CNCCN2CCOCC2)cc1 | -0.373% |
| CSCCC(NC(=O)COc1ccccc1)C(=O)OCCOc1ccc(Br)cc1 (stereo not drawn) | -0.924% |
| O=C(NNC(=O)c1ccccc1O)c1ccccc1O | 68% (active) |
| O=C(CN1CCCC1)Nc1sc2c(c1C(=O)Nc1ccccc1)CCCC2 | 0.179% |
| CC1(C)NC(=O)N(CCCCSc2ccc(Cl)cc2)C1=O | 0.18% |

| SMILES | growth rescue |
| --- | --- |
| CC1(C)C=Cc2c(ccc3c2OC[C@@H](c2ccc(O)cc2O)C3)O1 | 232% (active) |
| CC(=O)c1cccc(-c2ccc(CN3C(CC(C)C)C(=O)N(Cc4cn(CC5CCCCC5)nn4)CCS3(=O)=O)cc2)c1 (stereo not drawn) | 0.3% |
| COc1ccnc(Oc2ccccc2)c1-c1ncn[nH]1 | -2.24% |
| CCOC(=O)c1c(NC(=O)NC(C)(C)C)sc2c1CCN(C)C2 | -1.54% |
| COc1ccc(N2CCN(C(=O)CNC(=O)c3ccc(C(C)(C)C)cc3)CC2)cc1 | -0.643% |
| CC(C)N(C(=O)CSc1nnc(NC2CC2)s1)c1ccccc1 | 0.892% |
| CCCCC/C=C/C1=CC(=O)C[C@H](c2ccc(Cl)cc2)C1 | -0.132% |
| COCCN(C(=O)c1ccccc1F)c1c(N)n(Cc2ccccc2)c(=O)[nH]c1=O | -0.643% |
| Cc1noc(C)c1COc1ccc(C(=O)NCCOc2ccccc2)cc1 | 0.221% |
| O=C(NCC1COc2ccccc2O1)C1(c2ccccc2)CCCC1 (stereo not drawn) | 2.05% |
| CC[C@]1(O)C[C@@H]2CN(CCc3c([nH]c4ccccc34)[C@@](C(=O)OC)(c3cc4c(cc3OC)N(C)[C@H]3[C@@](O)(C(=O)OC)[C@H](OC(C)=O)[C@]5(CC)C=CCN6CC[C@]43[C@@H]65)C2)C1 | -2.2% |
| O=S(=O)(c1cccc(Cn2nnc(-c3ccc(F)cc3)n2)c1)N1CCOCC1 | 1.33% |
| CCC(=O)N1CCN(c2ccccc2NC(=O)COc2cccc(C)c2C)CC1 | 2.68% |
| CSc1ncccc1C(=O)NCc1ccccc1Cl | 1.68% |
| c1ccc(-c2nccc(-c3ccc(-n4cnc5ccccc54)cc3)n2)nc1 | 3.45% |
| Cc1cc(C(=O)NCCc2ccc(Cl)cc2)c(C)o1 | 52.1% (active) |
| Cc1c(Cl)c([N+](=O)[O-])nn1Cc1ccc(C(=O)N/N=C\c2cc(Cl)ccc2O)o1 | 29.8% (active) |
| Cc1nn(Cc2ccccc2Cl)c(C)c1NC(=O)Cn1nc([N+](=O)[O-])c(Cl)c1C | -0.0385% |
| Cc1cc(C(=O)CCC(=O)NNC(=O)c2ccccc2O)c(C)s1 | -0.863% |
| CN(C)CCCn1c(SCCN2C(=O)c3ccccc3C2=O)nc2ccccc2c1=O | -0.077% |
| O=c1c2ccccc2ccc2ccc(P(=O)(O)O)cc12 | -0.021% |
| COC(=O)[C@@H]1C[C@@]2(O)[C@@H](O)[C@@H](O)[C@@H](O)C[C@H]2N1Cc1ccc(C)s1 | -0.441% |
| COc1ccc2c(c1)OC(O)(C(F)(F)C(F)F)CC2=O (stereo not drawn) | 0.213% |
| O=C(COC(=O)CCOc1ccccc1)Nc1cc(S(=O)(=O)N2CCCCC2)ccc1Cl | 1.68% |

| SMILES | growth rescue |
| --- | --- |
| CC(C)C[C@@H](N)c1nnc(SCC(=O)c2ccc(Cl)cc2)o1 | -0.522% |
| O=S(=O)(c1ccc(OCC(O)CN2CCN(c3ccccc3Cl)CC2)cc1)N1CCOCC1 (stereo not drawn) | 2.31% |
| COc1ccc(C(=O)N(C)CC(O)c2ccccc2)cc1OC1CCN(C(C)=O)CC1 (stereo not drawn) | 2.54% |
| CCOC(=O)CSc1nnc(CNC(=O)c2cccs2)n1-c1ccccc1 | -0.612% |
| Cc1cccc(N2CCN(C(=O)CN(C)S(=O)(=O)c3ccc4c(c3)CCC(=O)N4)CC2)c1C | -1.62% |
| COc1ccc(C(=O)NC2CC2)cc1OC1CCN(Cc2cnn(C)c2)CC1 | -0.458% |
| CSCc1cc(N(C)C)nc(SCc2ccc(Cl)cc2Cl)n1 | 119% (active) |
| CCc1cc(C(N)=O)c(NC(=O)c2ccc(OC)cc2)s1 | 648% (active) |
| CC1=C(C)CC(C(=O)NNC(=O)c2ccccc2O)C(C(=O)O)C1 (stereo not drawn) | 1.17% |
| O=C(Nc1ccc(OC(F)(F)F)cc1)c1ccc2c(c1)no[n+]2[O-] | 178% (active) |
| O=C(N/N=C/c1sc(N2CCCCC2)nc1-c1cccs1)c1cccnc1 | 140% (active) |
| Cc1cccc(NC(=O)c2cccc(C(=O)Nc3cccc(C)c3C)n2)c1C | -0.654% |
| Cn1nccc1NC(=O)Nc1ccc(OC(F)(F)F)cc1 | -0.0415% |
| C=CCN1CC(C)/C(=N\O)CC1C (stereo not drawn) | -0.962% |
| CCN(C(=O)CSc1nnnn1-c1ccc(OC)cc1)C1CCS(=O)(=O)C1 (stereo not drawn) | -0.617% |
| Cc1cccc(OCC(O)CN2CCN(S(=O)(=O)c3ccc(C)cc3C)CC2)c1 (stereo not drawn) | 0.709% |
| Cc1ccc(NN=Nc2nc3c([nH]2)c(=O)n(C)c(=O)n3C)cc1 | -0.566% |
| CC(=O)c1c(C)[nH]c(C(=O)NCc2ccc(C)cc2)c1C | -0.188% |
| O=C(OCC(=O)c1cccs1)c1ccc([N+](=O)[O-])o1 | -1.26% |
| O=S(=O)(O)c1nc2ccccc2n1Cc1ccc(Cl)cc1Cl | 46.4% (active) |
| Nc1ccc(C(=O)Nc2ccccc2N)cc1 | 0.192% |
| CCOC(=O)CCNC(=O)N1CCCC(C(=O)c2ccccc2SC)C1 (stereo not drawn) | -0.934% |
| Cc1ccc(C(=O)N2CC(=O)Nc3ccc(F)cc3C2c2ccc(F)cc2)cc1 (stereo not drawn) | 1.27% |
| C#CCOCCOCCOCCNc1nc(N2CCN(C(=O)[C@H](C(C)C)n3cc(CCO)nn3)CC2)nc(N2CCN(C(=O)[C@H](C(C)C)n3cc(CCO)nn3)CC2)n1 | -2.28% |

| SMILES | growth rescue |
| --- | --- |
| COc1cccc(/C=N/Nc2ncc(C(F)(F)F)cc2Cl)c1O | 233% (active) |
| S=c1c2[nH]cnc2ncn1CCSc1ncnc2nc[nH]c12 | -2.56% |
| CCCC1OC23CCCCC2C(C#N)(C#N)C1(C#N)C(=N)O3 (stereo not drawn) | -1.17% |
| COc1ccc(N2CCN(c3ccc([N+](=O)[O-])cc3Cl)CC2)cc1 | -0.626% |
| CCc1ccccc1NC(=O)CSc1nnc(-c2ccncc2)o1 | -0.233% |
| COc1cccc(-n2c(=S)sc3c(=O)n(-c4ccccc4C)c(SCC(=O)O)nc32)c1 | -1.96% |
| COc1cc(C(=O)NC2CCN(C)CC2)ccc1Nc1ncc2c(n1)N(C1CCC(O)CC1)CCC(=O)N2C (stereo not drawn) | 44.4% (active) |
| CCn1c(SC)nc(O)c(C(c2ccc(OC)c(O)c2)c2c(O)nc(SC)n(CC)c2=O)c1=O | -0.176% |
| CSCCC(NC(=O)COc1ccccc1)C(=O)OCCOc1ccc(F)cc1 (stereo not drawn) | -0.578% |
| CN(c1ccc(C(=O)NCCC2=CCCCC2)cc1)S(C)(=O)=O | -0.452% |
| COC(=O)C(C(=O)Nc1cccc(C)n1)C1CCCCCC1 (stereo not drawn) | -0.474% |
| COc1ccc(C2Nc3ccccc3C(=O)N2c2ccc(Cl)cc2)cc1Cn1cc([N+](=O)[O-])cn1 (stereo not drawn) | 0.089% |
| Cc1ccc(-c2nc(CSCC(=O)NC3CCN(Cc4ccccc4)CC3)c(C)o2)cc1 | 0.251% |
| COc1ccc(-c2nc3n(c(=O)c2C#N)CCS3)c(OC)c1 | -0.93% |
| CCC(C)N(C)C1CCN(C(=S)Nc2ccc(OC)cc2)CC1 (stereo not drawn) | 0.96% |
| O=C(NCCC1=CCCCC1)c1ccc(-n2cncn2)cc1 | 0.575% |
| COc1ccc(C(CNC(=O)c2ccc(NS(=O)(=O)c3ccc(F)c(C)c3)cc2)N(C)C)cc1 (stereo not drawn) | -1.73% |
| O=C(c1ccc(-c2ccccc2)cc1)C1CCCN(C(=O)c2cncs2)C1 (stereo not drawn) | 373% (active) |
| O=C(c1ccc2c(c1)OCO2)N1CCNc2ccccc2C1 | -1.38% |
| CC1=CC(C)(C)NC(=S)N1NC(=O)c1ccccc1Cl | 0.305% |
| Cc1csc(NC(=S)Nc2cccc(Cl)c2)n1 | 118% (active) |
